Molecules are shown by their SMILES. Among all 39,000 compounds or so, about 1,500 (3.8%) were called active. Only a selection was taken, and actives are over-represented in it overall.

The test has as its system HSkMC (human skeletal muscle cells). Nature of the test: cytotoxicity call (relative viability < 0.9). The conditions noted are these: 10 µM.
With `COCC(=O)N[C@@H]1C[C@H](CO)[C@H](O)C1`, the cytotoxicity call was “inactive”.
Turning to `COc1ccc2c3c([nH]c2c1)[C@H](CO)N(C[C@]13CCN(CC1)C(=O)c1ccncc1)C(=O)c1ccncc1`, the cytotoxicity call is “inactive”.
For `C[C@H](CO)N1C[C@H](C)[C@@H](CN(C)Cc2ccc(Oc3ccccc3)cc2)Oc2c(NC(=O)Nc3ccc(C(F)(F)F)cc3)cccc2C1=O`, the cytotoxicity call is “active”.
Turning to `O=C(C[C@H]1CC[C@@H]2[C@H](COC[C@H](O)CN2C(=O)c2ccccc2)O1)NCCCN1CCOCC1`, the cytotoxicity call was “inactive”.
For the molecule `C[C@@H]1CN([C@H](C)CO)C(=O)c2c(c3ccccc3n2C)-c2ccccc2CO[C@H]1CN(C)S(=O)(=O)c1ccc(C(F)(F)F)cc1`, the cytotoxicity call was “active”.
On to `C[C@@H]1CCCCO[C@H](CN(C)Cc2ccccc2)[C@@H](C)CN([C@H](C)CO)C(=O)c2cc(NC(=O)Nc3cccc4ccccc34)ccc2O1`, for which the cytotoxicity call was “inactive”.
Turning to `Cc1noc(C)c1NC(=O)Nc1ccc2c(c1)C(=O)N([C@H](C)CO)C[C@@H](C)[C@H](CN(C)C(=O)Nc1ccc(C(F)(F)F)cc1)O2`, the cytotoxicity call is “inactive”.
As for `COc1ccc(S(=O)(=O)Nc2ccc3c(c2)C(=O)N([C@H](C)CO)C[C@H](C)[C@@H](CN(C)S(=O)(=O)c2ccc(OC)cc2)O3)cc1`, the entry is “inactive”; as for `CN1C(=O)c2cc(NC(=O)C3CCOCC3)ccc2OC[C@@H]2O[C@@H](CC(=O)NCc3ccccc3F)CC[C@@H]21`, “inactive”.
On to `C[C@@H]1CN([C@@H](C)CO)C(=O)Cc2cc(NC(=O)CCN3CCOCC3)ccc2O[C@H]1CN(C)C(=O)NC1CCCCC1`, for which the cytotoxicity call was “inactive”.
`C[C@@H]1CN([C@@H](C)CO)C(=O)c2cc(NS(=O)(=O)c3ccc(F)cc3)ccc2O[C@@H]1CN(C)CC1CC1`: the cytotoxicity call was “inactive”.
Under `CNC[C@H]1OCCCC[C@H](C)Oc2ccc(NS(=O)(=O)c3cn(C)cn3)cc2C(=O)N([C@@H](C)CO)C[C@@H]1C` stands “inactive”; under `CCC[C@@H](O)C#Cc1cnc2c(c1)C(=O)N([C@H](C)CO)C[C@H](C)[C@H](CN(C)C(=O)Nc1ccc(F)cc1)O2`, “inactive”; under `COc1ccc(CN(C)C[C@@H]2OCCCC[C@@H](C)Oc3ccc(NC(=O)c4ccncc4)cc3C(=O)N([C@@H](C)CO)C[C@@H]2C)cc1`, “inactive”.
As for `Cc1ccc(S(=O)(=O)N2C[C@H](O)COC[C@@H]3O[C@H](CC(=O)NCCN4CCCCC4)CC[C@H]32)cc1`, the entry is “inactive”; as for `Nc1nc(=O)c2[nH]c(=O)cnc2[nH]1`, “inactive”; as for `C[C@@H]1CCCCO[C@H](CN(C)C(=O)Nc2cccc3ccccc23)[C@H](C)CN([C@@H](C)CO)C(=O)c2cc(NS(=O)(=O)c3cn(C)cn3)ccc2O1`, “inactive”.
For the molecule `C[C@H]1CN([C@@H](C)CO)C(=O)c2cccc(NC(=O)Nc3ccc(C(F)(F)F)cc3)c2O[C@@H]1CN(C)S(=O)(=O)c1ccc(F)cc1`, the cytotoxicity call is “inactive”.
On to `COc1ccc([Si](C)(C)[C@H]2[C@H](CC(=O)N3Cc4ccccc4C[C@H]3CO)O[C@@]3(C(=O)N(Cc4cccc(N5CCC5=O)c4)c4ccccc43)[C@@H]2C)cc1`, for which the cytotoxicity call is “inactive”.
Consider `COc1ccc(NC(=O)Nc2cccc3c2O[C@@H](CN(C)C(=O)Nc2cccc4ccccc24)[C@@H](C)CN([C@@H](C)CO)C3=O)cc1`, for which the cytotoxicity call is “inactive”.
Consider `COc1ccc(S(=O)(=O)Nc2ccc3c(c2)C(=O)N([C@@H](C)CO)C[C@H](C)[C@H](CN(C)Cc2ccncc2)O3)cc1`, for which the cytotoxicity call is “inactive”.
As for `C[C@@H]1CN([C@H](C)CO)C(=O)Cc2cc(NC(=O)Nc3ccc4c(c3)OCO4)ccc2O[C@@H]1CN(C)C(=O)Nc1cccc2ccccc12`, the cytotoxicity call was “inactive”.
For the molecule `C[C@@H]1CN([C@H](C)CO)C(=O)Cc2cc(NS(C)(=O)=O)ccc2O[C@H]1CN(C)C(=O)Nc1ccc2c(c1)OCO2`, the cytotoxicity call was “inactive”.
With `COc1ccc([Si](C)(C)[C@H]2[C@H](CC(=O)N3Cc4ccccc4C[C@H]3CO)O[C@@]3(C(=O)N(Cc4cccc(I)c4)c4ccccc43)[C@@H]2C)cc1`, the cytotoxicity call is “inactive”.
As to `OC[C@H]1CC[C@@H]2O[C@H](CCc3ccc(C#Cc4ccccc4)cc3)[C@@H](n3cc(-c4ccccc4)nn3)C[C@@H]2O1`, the cytotoxicity call is “inactive”.
For `Cc1ccc(S(=O)(=O)N[C@H]2CC[C@@H](CC(=O)N3CCC(Cc4ccccc4)CC3)O[C@H]2CO)cc1`, the cytotoxicity call is “inactive”.
As to `Cc1ccc(S(=O)(=O)Nc2ccc3c(c2)C(=O)N([C@@H](C)CO)C[C@@H](C)[C@H](CN(C)C(=O)Nc2ccc(C(F)(F)F)cc2)O3)cc1`, the cytotoxicity call is “inactive”.
As for `C[C@@H]1CCCCO[C@@H](CN(C)Cc2ccc(Cl)c(Cl)c2)[C@H](C)CN([C@@H](C)CO)C(=O)c2cc(NC(=O)Cc3ccccc3)ccc2O1`, the entry is “inactive”; as for `Oc1ccc(O)cc1`, “inactive”.
For `COCC(=O)N1CC[C@]2(CC1)CN([C@@H](CO)c1[nH]c3cc(ccc3c12)OC)S(=O)(=O)C`, the cytotoxicity call is “inactive”.
For `C[C@H](CO)N1C[C@H](C)[C@H](CN(C)Cc2ccccc2C(F)(F)F)OCc2ccccc2-c2ccccc2C1=O`, the cytotoxicity call was “active”.
`C[C@H]1CN([C@@H](C)CO)C(=O)Cc2cc(NS(=O)(=O)c3ccc(Cl)cc3)ccc2O[C@H]1CN(C)Cc1ccc(C(F)(F)F)cc1`: the cytotoxicity call was “active”.
Regarding `C[N+](C)(CCOc1ccccc1)Cc1ccccc1.O=C([O-])c1cc2ccccc2cc1O`, the cytotoxicity call was “inactive”.
Under `O=C(NCCCN1CCOCC1)[C@H]1[C@H](CO)[C@H]2Cn3c(cccc3=O)[C@@H]1N2C(=O)C1CCCCC1` stands “inactive”; under `C[C@H](CO)N1C[C@H](C)[C@@H](CN(C)C(=O)Nc2ccc(F)cc2)Oc2ccc(NC(=O)Cn3cnnn3)cc2C1=O`, “inactive”.
`CC(N)(Cc1ccc2c(c1)OCO2)C(=O)O` (configuration not stated): the cytotoxicity call was “inactive”.
Regarding `CC(C)(C)c1cc(NC(=O)Nc2ccc(-c3cn4c(n3)sc3cc(OCCN5CCOCC5)ccc34)cc2)no1`, the cytotoxicity call was “active”.
Take `COc1ccc([Si](C)(C)[C@@H]2[C@@H](CCn3cc(CCO)nn3)O[C@]3(C(=O)N(Cc4ccc(N5C(=O)c6cccc7cccc5c67)cc4)c4ccccc43)[C@H]2C)cc1`: the cytotoxicity call was “active”.
As for `C[C@H](CO)N1C[C@H](C)[C@H](CN(C)S(=O)(=O)c2ccc(Cl)cc2)Oc2c(NC(=O)Nc3ccc(C(F)(F)F)cc3)cccc2C1=O`, the entry is “inactive”; as for `CCCCC(CC)CN1CN(CC(CC)CCCC)CC(C)(N)C1` (configuration not stated), “active”; as for `C[C@@H]1CN([C@@H](C)CO)C(=O)Cc2cc(NS(=O)(=O)c3cn(C)cn3)ccc2O[C@@H]1CN(C)Cc1ccncc1`, “inactive”.
For the molecule `C[C@H](CO)N1C[C@H](C)[C@H](CN(C)C(=O)NC2CCCCC2)Oc2ccc(NS(=O)(=O)c3cn(C)cn3)cc2C1=O`, the cytotoxicity call is “inactive”.
Under `C[C@@H]1CN([C@H](C)CO)C(=O)c2cccc(NC(=O)Nc3ccc(C(F)(F)F)cc3)c2O[C@H]1CN(C)Cc1ccccc1` stands “inactive”; under `O=C(c1cccnc1)N1C[C@H]2[C@@H](c3ccccc31)[C@@H](CO)N2C(=O)CN1CCOCC1`, “inactive”.
In the case of `O=C(c1ccccc1O)N1CCOCC1`, the cytotoxicity call was “inactive”.
`O=C(N[C@@H](c1ccccc1)c1ccc2ccccc2n1)C1CCN(Cc2cccc(C(F)(F)F)c2)CC1`: the cytotoxicity call is “inactive”.
As for `C[C@@H]1CCCCO[C@H](CN(C)Cc2ccc(C(F)(F)F)cc2)[C@H](C)CN([C@@H](C)CO)C(=O)c2cc(NS(=O)(=O)c3ccc(Cl)cc3)ccc2O1`, the entry is “active”; as for `COc1ccc(S(=O)(=O)N(C)C[C@H]2Oc3ccc(NC(=O)CCCN(C)C)cc3CC(=O)N([C@@H](C)CO)C[C@@H]2C)cc1`, “inactive”; as for `C[C@H]1CCCCO[C@H](CN(C)Cc2ccc(Cl)c(Cl)c2)[C@@H](C)CN([C@@H](C)CO)C(=O)c2cc(NC(=O)CCC(F)(F)F)ccc2O1`, “inactive”.
On to `C[C@H]1CN([C@@H](C)CO)C(=O)c2cc(NC(=O)NC3CCCCC3)ccc2O[C@H]1CN(C)Cc1ccc(C(=O)Nc2ccccc2N)cc1`, for which the cytotoxicity call is “inactive”.
For `CCOC(=O)c1cc2c(c(-c3cccc(-c4cccc(OC)c4)c3)n1)[C@@H](CCO)N(S(=O)C(C)(C)C)C2` (some centres not stated), the cytotoxicity call was “inactive”.
As for `COc1ccc(CN(C)C[C@@H]2OCCCC[C@H](C)Oc3ccc(NC(=O)Nc4cccc5ccccc45)cc3C(=O)N([C@@H](C)CO)C[C@@H]2C)cc1`, the entry is “active”; as for `COc1ccc(NC(=O)Nc2ccc3c(c2)C(=O)N([C@H](C)CO)C[C@H](C)[C@H](CN(C)S(=O)(=O)c2cccs2)OCCCC[C@H](C)O3)cc1`, “inactive”; as for `COCCNC(=O)C[C@H]1CC[C@H]2[C@@H](COc3ccc(NC(=O)Nc4cccc(F)c4)cc3C(=O)N2C)O1`, “inactive”.
Consider `CO[C@@H]1CN(C)C(=O)c2ccc(NS(=O)(=O)CC(F)(F)F)cc2OC[C@@H](C)N(Cc2nccs2)C[C@@H]1C`, for which the cytotoxicity call was “inactive”.
Regarding `C[C@H]1CCCCO[C@H](CN(C)CC2CC2)[C@@H](C)CN([C@@H](C)CO)C(=O)c2cc(NC(=O)Nc3ccc(C(F)(F)F)cc3)ccc2O1`, the cytotoxicity call is “inactive”.
As to `COc1ccc(CN(C)C[C@@H]2OCCCC[C@@H](C)Oc3ccc(NC(=O)NC(C)C)cc3C(=O)N([C@H](C)CO)C[C@H]2C)cc1`, the cytotoxicity call was “inactive”.
As for `C[C@H]1CN([C@@H](C)CO)C(=O)c2cc(NC(=O)Cc3cn(C)c4ccccc34)ccc2O[C@@H]1CN(C)C(=O)Nc1cccc2ccccc12`, the entry is “inactive”; as for `O=C(C[C@H]1C[C@@H]2c3cc(NC(=O)NC4CCCC4)ccc3O[C@@H]2[C@H](CO)O1)NCc1ccc(-c2ccccc2)cc1`, “inactive”; as for `N/C(=N/O)c1cnc2n(c1=O)CCS2`, “inactive”.
Turning to `C=C1c2cccc(O)c2C(=O)C2=C(O)[C@]3(O)C(O)=C(C(N)=O)C(=O)[C@@H](N(C)C)[C@@H]3[C@@H](O)[C@H]12`, the cytotoxicity call was “inactive”.
Under `C[C@H](CO)N1C[C@H](C)[C@@H](CN(C)Cc2ccc(C(F)(F)F)cc2)Oc2c(NC(=O)c3nc4ccccc4s3)cccc2C1=O` stands “inactive”; under `C[C@@H]1CN([C@H](C)CO)C(=O)c2cccc(NC(=O)Nc3ccccc3)c2O[C@@H]1CN(C)Cc1ccc(C(=O)Nc2ccccc2N)cc1`, “inactive”; under `Cc1ccc(C(=O)Nc2ccc(Oc3cc4cnn(C)c4cc3-c3cn[nH]c3)c(F)c2)c(=O)n1-c1ccc(F)cc1`, “active”.
As for `C[C@@H]1CCCCO[C@@H](CN(C)C(=O)Nc2ccc(F)cc2)[C@@H](C)CN([C@H](C)CO)C(=O)c2cc(NC(=O)CCCN(C)C)ccc2O1`, the entry is “inactive”; as for `C[C@H](CO)N1C[C@H](C)[C@@H](CN(C)Cc2ccc(Cl)c(Cl)c2)Oc2ccc(NC(=O)Nc3ccc(C(F)(F)F)cc3)cc2C1=O`, “active”.
For the molecule `C[C@@H]1CCCCO[C@@H](CN(C)C(=O)Nc2ccc3c(c2)OCO3)[C@@H](C)CN([C@@H](C)CO)C(=O)c2cc(NC(=O)NC3CCCCC3)ccc2O1`, the cytotoxicity call was “inactive”.

The record behind these values is the antibiotic and cytotoxicity screens of Wong et al. (2023).
